Screens as filed in PubChem BioAssay.
An excerpt weighted towards active compounds, which were near 3% of everything screened.
LMP1 NFkB inh: Epstein-Barr LMP1 NF-kappaB reporter inhibition; inhibition, % at 12.5 µM; hit rate 0.69% among 350,000; LMP1-induced NF-kappaB luciferase reporter cells, luminescence; in the data active = inhibition above about 41%; inconclusive = no clear call, values can overlap the other calls;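 note: 0% = neutral control wells and 100% = reference inhibitor control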
KKLEB cytotox: counter-screen for CF NF-kB inhibitors: cytotoxicity; AID 602141; activity change (cytotoxicity), % at 5 µM; hit rate 0.36% among 360,000; KKLEB CF airway cells viability, ATPlite luminescence, overnight; hits give low values; cells stimulated with P. aeruginosa culture filtrate;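 active = corrected activity change at or below -50% at 5 µM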
Peg3 prom inh: Peg3 promoter activity inhibition; hit rate 1.7% among 360,000; inhibition, % at 20 µM; HeLa PEG-Prom luciferase reporter, luminescence, overnight;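 active = inhibition of at least 50% at 20 µM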
CF NFkB inh: cystic fibrosis NF-kB activation inhibition. KKLEB NF-kB-GFP reporter, PAF-induced, GFP fluorescence overnight. AID 588850. hit rate 0.86% among 360,000. inhibition, % at 5 µM;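 active = at least 50% inhibition at 5 µM, scaled per plate between neutral and stimulator controls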;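 note: PAF is a Pseudomonas aeruginosa culture filtrate used as stimulus; plate controls were PAF-stimulated DMSO wells for no effect and unstimulated DMSO wells for full effect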
TRPM1 prom inh: reduces MITF-dependent TRPM1 promoter luciferase signal; SK-MEL-5 TRPM1 promoter luciferase, 24 h; inhibition, % at 12.5 µM; hit rate 0.83% among 330,000; AID 488899;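 active = mean inhibition across replicates of 60% or more, whatever share of single replicates reaches that level; inconclusive = some that reach 60%, reason not given; inactive = mean inhibition across replicates below 60%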
HIF-2a block: HIF-2a inhibition; 786-0 RCC cells HIF-2a reporter, luciferase luminescence, overnight; AID 624352; hit rate 0.72% among 360,000; inhibition, % at 18.8 µM;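 active = inhibition of the luminescence signal of 40% or more relative to plate controls, in a single-dose primary screen at 18.75 µM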
The depositor's hits bear a star; ? = inconclusive; · = no result given.

SMILES	LMP1 NFkB inh	KKLEB cytotox	Peg3 prom inh	CF NFkB inh	TRPM1 prom inh	HIF-2a block
C[C@]12CCC3c4ccc(OCC(=O)O)cc4CCC3C1CCC2=O (stereo partly drawn)	1	0	0	-8	-3	17
Nc1ccc(CCNc2ncnc3c2ncn3[C@@H]2O[C@H](CO)[C@@H](O)[C@H]2O)cc1	84*	6	6	-4	9	3
CC(C)(C)n1nc(Cc2cccc3ccccc23)c2c(N)ncnc21	27	1	44	50*	14	34
Cc1cccc(C(=O)NCN2CCN(c3ccccc3C#N)CC2)c1	82*	-1	-1	-3	-10	-4
O=c1c2c(nc3c(-c4ccc(Cl)cc4)c[nH]n13)CCCC2	53*	-9	50	26	44	11
COc1cccc(CN(C)CCCn2cnc3c(SC)ncnc32)c1	-2	-11	-14	-23	·	6
Cc1ccc2oc(C(=O)Nc3ccc(S(=O)(=O)Nc4onc(C)c4C)cc3)c(C)c2c1	66*	15	-143	-48	-4	-141
Cc1nn(CC(=O)NCCCN2CCN(Cc3ccccc3)CC2)c(=O)c2cc(-c3ccccc3)nn12	-9	3	-5	-3	5	3
CC1=C(C(=O)N2CCCCCC2)CC(CC(=O)NCCCCc2ccccc2)C(=O)N1Cc1ccccc1 (stereo not drawn)	·	-14	6	12	·	14
Cn1cccc1C(=O)Nc1nc(-c2ccccn2)cs1	42*	2	-156	-10	-14	-194
Cc1cc2c(cc1C)C(=O)C(Br)=C(N)C2=O	-13	9	-134	-30	62*	-88
CC12CCC(=O)C=C1CCC1C2C(O)CC2(C)C1CCC2(O)C(=O)COC(=O)COCC(=O)O (stereo not drawn)	2	19	-2	70*	16	15
COc1ccc(-c2sc3cc4c(cc3c2C#CC2(N)CCCCC2)OCO4)cc1	-67	-2	93*	1	14	-94
COc1ccc(N/N=C/c2c(C(=O)O)ccc3ccccc23)cc1	69*	-13	38	13	·	-91
CCN1CCN(CCCNC(=O)c2ccc3c(Cl)c4c(nc3c2)CCCC4)CC1	-1	-4	74*	19	92*	-18
COc1ccc(N(CCCN2C(=O)c3cccc4cccc(c34)C2=O)C(=O)c2cccnc2)cc1	-3	-15	38	19	14	10
COc1ccc([N+](=O)[O-])cc1COc1ccc2c(-c3ccccc3)cc(=O)oc2c1	3	-52*	16	67*	-8	17
Cn1cc(CN2CCCC(C(=O)Nc3cccc(-c4cc5ccccc5[nH]4)c3)C2)cn1 (stereo not drawn)	-3	-6	56*	-7	-4	2
CC(C)Nc1nnc(SCC(=O)c2c(N)n(Cc3ccccc3)c(=O)n(C)c2=O)s1	64*	3	22	0	-4	35
CS(=O)(=O)N(Cc1ccc(Cl)cc1)c1ccc(C(=O)NCc2ccccn2)cc1	-8	-1	0	7	8	18
Cc1ccccc1C(=O)Nc1cccc(NC(=O)c2ccc(-c3ccc(Br)cc3)o2)c1	-4	-53*	9	44	-8	-20
CCC(C)c1ccc(NC(=S)NC2CCN(Cc3ccccc3)CC2)cc1 (stereo not drawn)	6	-1	77*	2	19	12
N#C/C(=N\Nc1cccc(Cl)c1)C(=O)c1ccccc1	-4	-25	-39	36	0	-175
Cc1nc(CN2C(=O)C3(CCC3)ON=C2c2cccc(Cl)c2)cs1	·	-13	-1	6	·	7
O=C(CN(Cc1ccc(Br)cc1)S(=O)(=O)c1ccccc1)NCc1cccnc1	6	-14	1	14	7	16
